# The source made the active and inactive calls. How the calls were made is not given here.
# Tested on: HIV-1 nucleocapsid protein NCp7 (binding to TG oligonucleotide)
# Assay: HIV Nucleocapsid (AID 346);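 further: potency is for inhibitors that block NC binding and lower polarization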
# Conditions: HIV-1 NC / fluorescein-TGTGTGTG probe, fluorescence polarization
# Summary of the method: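 HIV-1 NC (100 nM) binding to fluorescein-labelled ssDNA TG4xF (10 nM) in Hepes pH 7.5, 250mM NaCl, 1uM ZnCl2, TCEP and 2-mercaptoethanol; compounds pin-transferred, 1 hr room temperature, fluorescence polarization read on CCD imager.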
# Potency means the concentration at half of the fitted maximal effect.
row,SMILES,Potency
1,COC(=O)N1CCC[C@@]2(CCN(C(=O)Nc3cccc(F)c3)C2)C1,> 20 µM (inactive)
2,COc1ccc(CNc2ncncc2-c2ccccc2OC)c(OC)c1,> 20 µM (inactive)
3,COc1ccc(-c2nc3cnc(OC)nc3n(C[C@H]3CCCO3)c2=O)cc1,> 20 µM (inactive)
4,Cc1nc2cnc(N3CCNCC3)nc2n(-c2ccccc2)c1=O,> 20 µM (inactive)
5,CN(C)c1ncc2nc(-c3ccccc3)c(=O)n(Cc3cccs3)c2n1,> 20 µM (inactive)
6,O=C(c1cnccn1)N1CCC2(CCCN(c3ccccn3)C2)CC1,> 20 µM (inactive)
7,O=C(c1ccco1)N1CCC2(CCCN(c3cccc(-c4ccccc4)c3)C2)CC1,> 20 µM (inactive)
8,CCNc1ncc2nc(-c3cn(C)c4ccccc34)c(=O)n(Cc3ccc(F)cc3)c2n1,> 20 µM (inactive)
9,COc1ccc(NC(=O)N2CCCC3(CCN(S(C)(=O)=O)CC3)C2)cc1,> 20 µM (inactive)
10,COCC(=O)N1CCC[C@@]2(CCN(Cc3cc(C(F)(F)F)cc(C(F)(F)F)c3)C2)C1,> 20 µM (inactive)
11,CC(=O)N1CCC2(CCN(Cc3cc(C(F)(F)F)cc(C(F)(F)F)c3)CC2)CC1,> 20 µM (inactive)
12,O=c1c(-c2ccc(Cl)cc2)nc2cnc(N3CCOCC3)nc2n1Cc1ccc(F)cc1,> 20 µM (inactive)
13,Cc1noc(C)c1-c1nc(Nc2ccc(F)cc2)c2ccccc2n1,> 20 µM (inactive)
14,CN1CCN(c2ncc3nc(CCc4ccccc4)c(=O)n(CCc4ccccc4)c3n2)CC1,> 20 µM (inactive)
15,COc1ccccc1CCn1c(=O)c(-c2cccc(F)c2)nc2cncnc21,> 20 µM (inactive)
16,COc1ncc2nc(-c3ccccc3)c(=O)n(C)c2n1,> 20 µM (inactive)
17,CN(C)c1cc(-c2cccc(NS(C)(=O)=O)c2)ncn1,> 20 µM (inactive)
18,O=c1c(CCc2ccccc2)nc2cnc(N3CCOCC3)nc2n1CCc1ccccc1,> 20 µM (inactive)
19,N#Cc1cccc(NC(=O)N2CC3(CCN(C(=O)c4ccco4)CC3)C2)c1,> 20 µM (inactive)
20,O=C(Nc1ccccc1)N1CC2(CCN(C(=O)c3cnccn3)CC2)C1,> 20 µM (inactive)

row,SMILES,Potency
1,c1ccc2c(N3CCNCC3)nc(-c3ccc4c(c3)OCO4)nc2c1,> 20 µM (inactive)
2,N#CCCn1c(=O)c(-c2ccccc2)nc2cnc(OCc3ccccc3)nc21,> 20 µM (inactive)
3,Clc1ccccc1-c1nc(N2CCNCC2)c2ccccc2n1,> 20 µM (inactive)
4,COc1ncc2ncc(=O)n(Cc3cccs3)c2n1,> 20 µM (inactive)
5,COc1ccc(-n2c(=O)cnc3cnc(Oc4ccccc4)nc32)cc1,> 20 µM (inactive)
6,COc1ccc(-c2nc3cnc(Oc4ccccc4)nc3n(Cc3cccs3)c2=O)cc1,> 20 µM (inactive)
7,Cn1cccc1C(=O)N1CCC2(CCCN(c3ncccn3)C2)CC1,> 20 µM (inactive)
8,CN(C)Cc1ccccc1-c1nccc(N(C)Cc2ccco2)n1,> 20 µM (inactive)
9,O=C(c1csnn1)N1CCC2(CCCN(C(c3ccccc3)c3ccccc3)C2)CC1,> 20 µM (inactive)
10,Cc1nc2cnc(OCc3ccccc3)nc2n(CCc2ccccc2)c1=O,> 20 µM (inactive)
11,COc1ccc(CNc2nc(-c3cccc(NS(C)(=O)=O)c3)nc3ccccc23)c(OC)c1,> 20 µM (inactive)
12,COc1ccc(Oc2ncc3nc(C)c(=O)n(C[C@H]4CCCO4)c3n2)cc1,> 20 µM (inactive)
13,O=C(c1cccc(F)c1)N1CCC2(CC1)CN(c1ccncc1)C2,> 20 µM (inactive)
14,Cc1cnc(CNc2nc(-c3ccccc3C)nc3ccccc23)cn1,> 20 µM (inactive)
15,COc1ccc(-c2nc3cnc(OC)nc3n(-c3ccccc3)c2=O)cc1,> 20 µM (inactive)
16,COc1ccc(C(=O)N2CCC[C@@]3(CCN(CC(C)C)C3)C2)cc1,> 20 µM (inactive)
17,O=C(c1ccco1)N1CCC2(CC1)CN(C(c1ccccc1)c1ccccc1)C2,> 20 µM (inactive)
18,COc1ccc2[nH]cc(CCNc3ncncc3-c3ccc4c(c3)OCO4)c2c1,> 20 µM (inactive)
19,COc1ccc(-n2c(=O)c(-c3cccs3)nc3cnc(OC)nc32)cc1,> 20 µM (inactive)

# From PubChem BioAssay (NCATS)
